Activity calls are given as the source filed them. The calls were made as follows: active = hit-call score of the fitted dose curve at least 0.9, where 1 is the maximum; inactive = score below 0.9.
Assay: APR_HepG2_P-H2AX_1hr: Apredica 1-hour HepG2 Assay for H2AX Phosphorylation (AID 2282673)
Conditions: high-content imaging, actives raise or lower the signal
Experimental: APR_HepG2_1hr is a cell-based, multiplexed-readout assay that uses HepG2, a human liver cell line, with measurements taken at 1 hour after chemical dosing in a 384-well plate.APR_HepG2_P-H2AX_1hr is one of 10 assay component(s) measured or calculated from the APR_HepG2_1hr assay. It is designed to make measurements of dna content, a form of viability reporter, as detected with fluorescence intensity signals by HCS Fluorescent Imaging technology.Data from the assay component APR_HepG2_P-H2AX_1hr was analyzed into 1 assay endpoint. This assay endpoint, APR_HepG2_P-H2AX_1hr, was analyzed with bidirectional fitting relative to DMSO as the negative control and baseline of activity. Using a type of viability reporter, measures of protein for gain or loss-of-signal activity can be used to understand the signaling at the pathway-level as they relate to the gene . Furthermore, this assay endpoint can be referred to as a primary readout, because this assay has produced multiple assay endpoints where this one serves a signaling function. To generalize the intended target to other relatable targets, this assay endpoint is annotated to the dna binding intended target family, where the subfamily is cellular response to DNA damage stimulus.
Cells were treated with dimethyl sulfoxide (DMSO) as a solvent control at a final concentration of 0.5% v/v or with compounds in DMSO with a resulting final DMSO concentration of 0.5% v/v. Compound treatment was done at concentrations of 0.39, 0.78, 1.56, 3.12, 6.24, 12.5, 25, 50, 100, and 200 uM in duplicate on each plate. Cells were treated with compounds for 1, 24, or 72 hr. Carbonyl […] m-chloro-phenylhydrazone (CCCP) and taxol were used as positive controls for mitochondrial function and cytoskeletal stability, respectively; DMSO served as the negative control for this experiment. Cells were fixed by the direct addition of 50 uL formaldehyde in Hank's Balanced Salt Solution (HBSS) to a final concentration of 3.7%. After incubation in the fixation medium for 30 min at room temperature (293-298 K), cells were rinsed twice with HBSS and treated with cell permeabilization buffer (16 uL of 0.5% Triton X-100) for 10 min at room temperature (293-298 K) before labeling. For mitochondrial membrane potential and mitochondrial measurements, pre-fixed cells were incubated with 50 uL of MitoTracker Red CMXRos (Invitrogen) at a concentration of 250 nM for 30 min before fixation. In the remaining cases, post-fixed cells were labeled by incubation with a multiplexed mixture of primary antibodies in HBSS for 60 min at room temperature (293-298 K) to detect immunoreactivity of c-Jun (1:500), phospho-histone H3 (1:100), phospho-histone H2A.x (1:200), p53 (1:400), alpha-tubulin (1:200) and Hoechst 33342 (2 ug/mL). Cells were labeled for multiplexed imaging on two separate plates: a) Hoechst 33342, MitoTracker Red, phospho-histone H3, and alpha-tubulin, and b) Hoechst 33342, phospho-histone H2A.x, and c-Jun. A final rinse with HBSS (50 uL) was performed before analysis. The primary and secondary antibodies for the proteins were phospho-histone H3 (rabbit anti-phospho-histone H3 and FITC-donkey anti-rabbit IgG), phospho-histone H2A.x (mouse anti-phospho-histone H2A.x and FITC-donkey anti-mouse IgG), c-Jun (rabbit anti-phospho-c-Jun and Cy3-donkey anti-rabbit IgG), p53 (sheep anti-p53 and Cy5-donkey anti-sheep IgG), alpha-tubulin (mouse anti-alpha-tubulin and Cy5-donkey anti-mouse IgG). These antibodies are available as the CellCiphr HepG2 assay kit (Millipore).Digital images of each well were captured using a Cellomics ArrayScan VTI (Thermo Scientific Cellomics) (0.8 NA objective, 0.63x optical coupler, and XF-93 filter set) at 20x magnification. The images were acquired using the autofocus feature of the ArrayScan instrument, which entails the following steps. First, the camera focuses on channel 1 (Hoechst 33342), where nuclei are identified. Second, a Z offset of 1 um is used for capturing mitochondria (MitoTracker Red). […]

| Structure (SMILES) | outcome | AC50 |
| --- | --- | --- |
| COc1ccc(-c2ccccc2)cc1NNC(=O)OC(C)C | inactive | – |
| Cn1c(-c2ccccc2)cc(-c2ccccc2)[n+]1C | inactive | – |
| CNC(=O)Oc1cccc2ccccc12 | – | 57.9 µM (active) |
| CNC(=O)N(C)c1nnc(C(C)(C)C)s1 | inactive | – |
| CN=C=S | inactive | – |
| COC(=O)NS(=O)(=O)c1ccc(N)cc1 | inactive | – |
| CCCCOCN(C(=O)CCl)c1c(CC)cccc1CC | inactive | – |
| CCN(CC)C(=O)C(C)Oc1cccc2ccccc12 (stereo not given) | inactive | – |
| CSC(=O)c1c(C(F)F)nc(C(F)(F)F)c(C(=O)SC)c1CC(C)C | inactive | – |
| Nc1c(Cl)c(Cl)nc(C(=O)O)c1Cl | inactive | – |
| CC(C)=CC1C(C(=O)OCc2coc(Cc3ccccc3)c2)C1(C)C (stereo not given) | inactive | – |
| CC(C)NC(=O)N1CC(=O)N(c2cc(Cl)cc(Cl)c2)C1=O | inactive | – |
| CO/N=C(/C1=NOCCO1)c1ccccc1Oc1ncnc(Oc2ccccc2Cl)c1F | inactive | – |
| CN/C(=N\[N+](=O)[O-])NCc1cnc(Cl)s1 | inactive | – |
| COC(=O)NC(=S)Nc1ccccc1NC(=S)NC(=O)OC | inactive | – |
| CCNC(=O)NC(=O)C(C#N)=NOC | inactive | – |
| CCOP(=O)(OCC)Oc1nc(Cl)c(Cl)cc1Cl | inactive | – |
| CCCCC(O)(Cn1cncn1)c1ccc(Cl)cc1Cl (stereo not given) | inactive | – |
| N#Cc1c(Cl)cccc1Cl | inactive | – |
| CS(=O)(=O)c1ccc(C(=O)C2C(=O)CCCC2=O)c([N+](=O)[O-])c1 | inactive | – |

| Structure (SMILES) | outcome | AC50 |
| --- | --- | --- |
| Cc1nc(N(C)C)nc(OC(=O)N(C)C)c1C | inactive | – |
| CCSC(=O)N1CCCCCC1 | inactive | – |
| N#Cc1c[nH]cc1-c1cccc2c1OC(F)(F)O2 | inactive | – |
| COCC(=O)N(c1c(C)cccc1C)C(C)C(=O)OC (stereo not given) | inactive | – |
| C=CCOC(=O)C(C)(C)OC(=O)c1cc(-n2c(=O)cc(C(F)(F)F)n(C)c2=O)ccc1Cl | inactive | – |
| CCNP(=S)(OC)O/C(C)=C/C(=O)OC(C)C (stereo not given) | inactive | – |
| CCN(CC)c1nc(C)cc(OP(=S)(OC)OC)n1 | inactive | – |
| CC(C)Nc1nc(Cl)nc(NC(C)C)n1 | inactive | – |
| COCc1cnc(C2=NC(C)(C(C)C)C(=O)N2)c(C(=O)O)c1 (stereo not given) | inactive | – |
| COP(=O)(OC)O/C(C)=C/C(=O)N(C)C | inactive | – |
| CC(C)N1C(=O)N(c2ccccc2)CSC1=NC(C)(C)C | inactive | – |
| COCC(C)N(C(=O)CCl)c1c(C)csc1C (stereo not given) | inactive | – |
| CS(=O)(=O)c1cc(C(F)(F)F)ccc1C(=O)c1cnoc1C1CC1 | inactive | – |
| Clc1nc(Cl)nc(Nc2ccccc2Cl)n1 | inactive | – |
| O=C1C2CC=CCC2C(=O)N1SC(Cl)(Cl)Cl (stereo not given) | – | 81.7 µM (active) |
| CCOc1cc(C(C)(C)C)ccc1C1COC(c2c(F)cccc2F)=N1 (stereo not given) | inactive | – |
| CCOP(=S)(OCC)Oc1nc(Cl)n(C(C)C)n1 | inactive | – |
| CCCN(CC)CC1COC2(CCC(C(C)(C)C)CC2)O1 (stereo not given) | inactive | – |
| Cc1ccc(N=CN(C)C=Nc2ccc(C)cc2C)c(C)c1 | inactive | – |
| CC1(C)C(C(=O)OC(C#N)c2cccc(Oc3ccccc3)c2)C1(C)C (stereo not given) | inactive | – |

From PubChem BioAssay (EPA / NIEHS)
